In PubChem BioAssay (NCATS):
Results filed as inconclusive are left out. Calls of active or inactive are those of the source. The call rests on the fitted dose curve; in most records, active means well fitted inhibition curve with a large enough effect; inconclusive means small, poorly fitted or top-dose-only effect; inactive means flat fitted curve, though single readings scatter. Bridge positions count the residues as written; N and C are the ends. Square brackets hold non-standard residues; d marks the D form. Peptide text beside a SMILES is read from it. * marks the point of attachment. Ileψ(thiazoline)Cys = CC[C@H](C)[C@H](N)C1=N[C@H](C(=O)*)CS1; d(aIle) = CC[C@H](C)[C@@H](N)C(=O)O; dOrn = NCCC[C@@H](N)C(=O)O

Test system: CP217
Assay: qHTS profiling for inhibitors of Plasmodium falciparum proliferation (AID 504749); further: nearly all actives have a fitted effect of over 60% in size;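 on activity, negative = inhibition: 0% = DMSO vehicle and full inhibition = artemisinin control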
Details: P. falciparum in erythrocytes, SYBR Green DNA, 72 h; series mostly up to 12.8 µM; activity, negative = inhibition: at the top concentration
Outline: (§1)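 Parasite proliferation within erythrocytes, 72 h exposure. Endpoint: SYBR Green I fluorescence after overnight lysis at room temperature. Controls: 0.29 uM artemisinin, DMSO.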
Potency means the concentration at half of the fitted maximal effect.

activity, negative = inhibition, inactive:
Cc1ccsc1/C=C\C1=NCCCN1C -6.56%
O=C(O)COCCN1CCN([C@@H](c2ccccc2)c2ccc(Cl)cc2)CC1 -7.18%
C#C[C@]1(O)CC[C@@H]2[C@H]3CCC4=CCCC[C@@H]4[C@@H]3CC[C@@]21C -14.1%
CC1(C)[C@@H](OC(=O)CCC(=O)O)CC[C@@]2(C)[C@H]1CC[C@@]1(C)[C@H]2C(=O)C=C2[C@H]3C[C@](C)(C(=O)O)CC[C@]3(C)CC[C@@]21C 1.97%
C[C@H](CCC(=O)O)[C@H]1CC[C@@H]2[C@@H]3[C@@H](O)C[C@H]4C[C@@H](O)CC[C@@]4(C)[C@H]3CC[C@@]21C -9.49%
CN1CCO[C@H](c2ccccc2)c2ccccc2C1 -24.6%

Test system: CP237
Assay: as above
Details: P. falciparum in erythrocytes, SYBR Green DNA, 72 h; series mostly up to 12.8 µM; activity, negative = inhibition: at the top concentration
Outline: as §1

activity, negative = inhibition, inactive:
C[C@@H]1C[C@H]2[C@@H]3C[C@H](F)C4=CC(=O)C=C[C@@]4(C)[C@]3(F)[C@H](O)C[C@]2(C)[C@@]1(O)C(=O)CO 3.35%
C[C@H](O)Cn1cnc2c1c(=O)n(C)c(=O)n2C 5.3%
CCCCC[C@H](O)/C=C\[C@@H]1[C@H](O)CC(=O)[C@@H]1CCCCCCC(=O)O 1.75%
CC(=C(CCOP(=O)(O)O)SC(=O)c1ccccc1)N(C=O)Cc1cnc(C)nc1N 1.66%
NC[C@@H]1O[C@@H](O[C@H]2[C@H](O)[C@H](O[C@@H]3O[C@H](CO)[C@@H](O)[C@H](N)[C@@H]3O)[C@@H](N)C[C@H]2N)[C@H](N)C[C@@H]1O -7.08%
CCc1c(C)[nH]c2c1C(=O)[C@H](CN1CCOCC1)CC2 -4.12%
CC[C@H](C)[C@H](N)C1=N[C@H](C(=O)N[C@@H](CC(C)C)C(=O)N[C@@H](CCC(=O)O)C(=O)N[C@@H](C(=O)N[C@H]2CCCCNC(=O)[C@@H](CC(N)=O)NC(=O)[C@@H](CC(=O)O)NC(=O)[C@@H](Cc3cnc[nH]3)NC(=O)[C@@H](Cc3ccccc3)NC(=O)[C@@H]([C@@H](C)CC)NC(=O)[C@@H](CCCN)NC2=O)[C@@H](C)CC)CS1 ({Ileψ(thiazoline)Cys}-LE[d(aIle)]K[dOrn][d(aIle)][dF][dH][dD][dN]; lactam 4-C) 11.5%
CCOC(=O)O[C@@H](C)OC(=O)[C@@H]1N2C(=O)[C@@H](NC(=O)[C@@H](N)c3ccccc3)[C@H]2SC1(C)C -10.2%
Cc1cccc(CN2CCN([C@@H](c3ccccc3)c3ccc(Cl)cc3)CC2)c1 -22%
Cc1ccsc1/C=C\C1=NCCCN1C -1.35%
O=C(O)COCCN1CCN([C@@H](c2ccccc2)c2ccc(Cl)cc2)CC1 0.578%
C#C[C@]1(O)CC[C@@H]2[C@H]3CCC4=CCCC[C@@H]4[C@@H]3CC[C@@]21C 9.39%
CC1(C)[C@@H](OC(=O)CCC(=O)O)CC[C@@]2(C)[C@H]1CC[C@@]1(C)[C@H]2C(=O)C=C2[C@H]3C[C@](C)(C(=O)O)CC[C@]3(C)CC[C@@]21C -2.5%
C[C@H](CCC(=O)O)[C@H]1CC[C@@H]2[C@@H]3[C@@H](O)C[C@H]4C[C@@H](O)CC[C@@]4(C)[C@H]3CC[C@@]21C -9.43%

Potency, active:
O=C(N/N=C\c1ccc([N+](=O)[O-])o1)c1ccc(O)cc1 2510 nM
C[C@@H](CNC1CCCCC1)OC(=O)c1ccccc1 3160 nM
CN1CCO[C@H](c2ccccc2)c2ccccc2C1 2000 nM
